The text below walks through data of PubChem BioAssay (EPA / NIEHS).

Read-out in experiment [1]: Cyclin Dependent Kinase Inhibitor 1A (CDKN1A), CDKN1A (gene 1026)
Put plainly: LTEA_HepaRG_CDKN1A: Life Technologies and Expression Analysis (LTEA) Assay for Cyclin Dependent Kinase Inhibitor 1A (CDKN1A) using HepaRG (AID 2283450). Conditions: mRNA level, 48 h; actives raise or lower the signal. The method in brief: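 HepaRG, 48 h dosing, 8-pt half-log series from 100 uM top, 0.5% DMSO vehicle, duplicates. Readout: TaqMan qRT-PCR of CDKN1A transcript, housekeeping-normalized (ACTB, GAPDH, POLR2A). Up/down curve fit relative to DMSO.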

Read-out in experiment [2]: Cyclin D1 (CCND1), CCND1 (gene 595)
The experiment is described as follows: LTEA_HepaRG_CCND1: Life Technologies and Expression Analysis (LTEA) Assay for Cyclin D1 (CCND1) using HepaRG (AID 2283451). Conditions: mRNA level, 48 h; actives raise or lower the signal. The method in brief: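 qRT-PCR (Fluidigm 96.96 array) read-out of transcript level, housekeeping-normalized (ACTB/GAPDH/POLR2A). HepaRG cells, 48 h chemical exposure, 8-point half-log series from 100 uM, 0.5% DMSO vehicle; gain or loss relative to DMSO baseline.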

Read-out in experiment [3]: catalase (CAT), CAT (gene 847)
Put plainly: LTEA_HepaRG_CAT: Life Technologies and Expression Analysis (LTEA) Assay for catalase (CAT) using HepaRG (AID 2283452). The conditions noted are these: mRNA level, 48 h; actives raise or lower the signal. The method in brief: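 Expression of CAT was quantified by TaqMan qRT-PCR with ACTB/GAPDH/POLR2A normalization after 48 h chemical exposure of HepaRG. Eight-point half-log series, top 100 uM, in 0.5% DMSO; gain or loss fitted against vehicle.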

Read-out in experiment [4]: flavin-containing dimethylaniline monooxygenases 3 (FMO3), FMO3 (gene 2328)
The experiment is described as follows: LTEA_HepaRG_FMO3: Life Technologies and Expression Analysis (LTEA) Assay for flavin-containing dimethylaniline monooxygenases 3 (FMO3) using HepaRG (AID 2283453).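 For AC50: differentiated human HepaRG liver cells in serum-free induction medium.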 The conditions noted are these: mRNA level, 48 h; actives raise or lower the signal. Put shortly: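 Eight-point concentration-response in serum-free HepaRG cultures (top 100 uM, 0.5% DMSO, 48 h). Read-out: FMO3 mRNA level normalized to three endogenous control genes, fitted bidirectionally versus vehicle.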

Read-out in experiment [5]: Cytochrome P450 (CYP1A1), CYP1A1 (gene 1543)
The experiment is described as follows: LTEA_HepaRG_CYP1A1: Life Technologies and Expression Analysis (LTEA) Assay for Cytochrome P450 (CYP1A1) using HepaRG (AID 2283454). Conditions: mRNA level, 48 h; actives raise or lower the signal. The method in brief:
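qRT-PCR read-out: CYP1A1 transcript normalized to three housekeeping genes, fitted bidirectionally against 0.5% DMSO vehicle baseline. Human HepaRG cells, 48 h chemical exposure, 8-point half-log series topping at 100 uM.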

Read-out in experiment [6]: CFLAR gene, CFLAR (gene 8837)
Put plainly: LTEA_HepaRG_CFLAR: Life Technologies and Expression Analysis (LTEA) Assay for CFLAR gene using HepaRG (AID 2283455). The conditions noted are these: mRNA level, 48 h; actives raise or lower the signal. The method in brief:
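Transcript level by qRT-PCR (normalized to ACTB, GAPDH and POLR2A) after 48 h chemical exposure of HepaRG cells, top concentration 100 uM with half-log steps, 0.5% DMSO vehicle, duplicates; fitted bidirectionally against DMSO baseline.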

Read-out in experiment [7]: Forkhead box O1 (FOXO1), FOXO1 (gene 2308)
The experiment is described as follows: LTEA_HepaRG_FOXO1: Life Technologies and Expression Analysis (LTEA) Assay for Forkhead box O1 (FOXO1) using HepaRG (AID 2283456). The conditions noted are these: mRNA level, 48 h; actives raise or lower the signal. Put shortly:
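FOXO1 transcript quantified by qRT-PCR after 48 h chemical exposure (top 100 uM, half-log steps, 0.5% DMSO) of HepaRG cells, housekeeping-normalized (ACTB/GAPDH/POLR2A). Changes fitted in both directions relative to vehicle.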

A short description of experiment [8]: CEETOX_H295R_TESTO: CeeTox H295R High-throughput Steroidogenesis Assay for Testosterone (TESTO) (AID 2283457). The conditions noted are these: actives raise or lower the signal. The method in brief: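 Readout: testosterone quantified by HPLC-MS/MS (C18, ESI positive) after MTBE liquid-liquid extraction of culture medium. Cells were H295R, 48 h chemical exposure per OECD 456 with modifications. Gain or loss of signal fitted relative to DMSO.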

Read-out in experiment [9]: growth arrest and DNA damage 45 (GADD45A), GADD45A (gene 1647)
Put plainly: LTEA_HepaRG_GADD45A: Life Technologies and Expression Analysis (LTEA) Assay for growth arrest and DNA damage 45 (GADD45A) using HepaRG (AID 2283458). The conditions noted are these: mRNA level, 48 h; actives raise or lower the signal. The method in brief: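 HepaRG, 48 h exposure, 8 conc. (top 100 uM, half-log steps), 0.5% DMSO vehicle, duplicates. Read-out: qRT-PCR mRNA level, housekeeping-normalized (ACTB/GAPDH/POLR2A). Curves fit bidirectionally vs DMSO baseline.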

Read-out in experiment [10]: ABC Transporter (ABCB1), ABCB1 (gene 5243)
Put plainly: LTEA_HepaRG_ABCB1: Life Technologies and Expression Analysis (LTEA) Assay for ABC Transporter (ABCB1) using HepaRG (AID 2283460). Conditions: mRNA level, 48 h; actives raise or lower the signal. The method in brief: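 ABCB1 transcript level measured by TaqMan qRT-PCR against three housekeeping genes after 48 h chemical exposure of differentiated HepaRG cells. Top concentration 100 uM, half-log steps, eight points, 0.5% DMSO vehicle; bidirectional fit relative to DMSO.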

Read-out in experiment [11]: growth arrest and DNA damage 45 (GADD45B), GADD45B (gene 4616)
Put plainly: LTEA_HepaRG_GADD45B: Life Technologies and Expression Analysis (LTEA) Assay for growth arrest and DNA damage 45 (GADD45B) using HepaRG (AID 2283461). Conditions: mRNA level, 48 h; actives raise or lower the signal. The method in brief:
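qRT-PCR read-out (Fluidigm TaqMan, housekeeping-normalized) of mRNA change in human HepaRG cells after 48 h chemical exposure; 8-point curve, top 100 uM, half-log steps, 0.5% DMSO vehicle; gain or loss fitted relative to DMSO baseline.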

Read-out in experiment [12]: ABC Transporter (ABCB11), ABCB11 (gene 8647)
Put plainly: LTEA_HepaRG_ABCB11: Life Technologies and Expression Analysis (LTEA) Assay for ABC Transporter (ABCB11) using HepaRG (AID 2283463). Conditions: mRNA level, 48 h; actives raise or lower the signal. Put shortly: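 ABCB11 transcript levels quantified by TaqMan qRT-PCR against three housekeeping genes after 48 h chemical exposure of HepaRG cultures. Concentrations up to 100 uM in half-log steps, 0.5% DMSO vehicle; both induction and suppression scored.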

Read-out in experiment [13]: ABC Transporter (ABCC2), ABCC2 (gene 1244)
The experiment is described as follows: LTEA_HepaRG_ABCC2: Life Technologies and Expression Analysis (LTEA) Assay for ABC Transporter (ABCC2) using HepaRG (AID 2283464). Conditions: mRNA level, 48 h; actives raise or lower the signal. The method in brief:
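qRT-PCR (TaqMan, Fluidigm array) read-out of ABCC2 mRNA, normalized to three housekeeping genes. Differentiated HepaRG cells were treated 48 h in serum-free induction medium with 8-point half-log series from 100 uM in 0.5% DMSO; curves fitted bidirectionally relative to DMSO.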

Read-out in experiment [14]: Broad substrate specificity ATP-binding cassette transporter ABCG2 (Homo sapiens) (UniProt Q9UNQ0)
Put plainly: LTEA_HepaRG_ABCG2: Life Technologies and Expression Analysis (LTEA) Assay for ABC Transporter (ABCG2) using HepaRG (AID 2283465). The conditions noted are these: mRNA level, 48 h; actives raise or lower the signal. Put shortly: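 ABCG2 transcript was quantified by TaqMan qRT-PCR against three housekeeping genes in HepaRG cells. Cells were treated in duplicate for 48 h across an 8-point half-log series up to 100 uM, with 0.5% DMSO vehicle. Gain or loss versus DMSO was fit.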

Read-out in experiment [15]: ATP-citrate lyase (ACLY), ACLY (gene 47)
The experiment is described as follows: LTEA_HepaRG_ACLY: Life Technologies and Expression Analysis (LTEA) Assay for ATP-citrate lyase (ACLY) using HepaRG (AID 2283466). The conditions noted are these: mRNA level, 48 h; actives raise or lower the signal. Put shortly:
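ACLY mRNA quantified by qRT-PCR on Fluidigm arrays against three housekeeping genes, after 48 h chemical treatment of HepaRG cells (top concentration 100 uM, half-log steps, 0.5% DMSO vehicle). Up- or down-regulation fitted relative to DMSO.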

Read-out in experiment [16]: Alkaline Phosphatase, Placental (ALPP) gene, ALPP (gene 250)
Put plainly: LTEA_HepaRG_ALPP: Life Technologies and Expression Analysis (LTEA) Assay for Alkaline Phosphatase, Placental (ALPP) gene using HepaRG (AID 2283468).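 For AC50: differentiated human HepaRG liver cells in serum-free induction medium.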 Conditions: mRNA level, 48 h; actives raise or lower the signal. Put shortly: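 qRT-PCR readout of ALPP mRNA (Fluidigm TaqMan), normalized to ACTB/GAPDH/POLR2A, after 48 h chemical exposure of HepaRG cells; 8-point half-log series, top 100 uM, 0.5% DMSO vehicle. Bidirectional curve fit versus DMSO baseline.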

Read-out in experiment [17]: Bcl-2 (BAD) gene, BAD (gene 572)
The experiment is described as follows: LTEA_HepaRG_BAD: Life Technologies and Expression Analysis (LTEA) Assay for Bcl-2 (BAD) gene using HepaRG (AID 2283469). The conditions noted are these: mRNA level, 48 h; actives raise or lower the signal. The method in brief:
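Read-out: qRT-PCR of BAD mRNA, normalized to three housekeeping genes. Human HepaRG cultures got 48 h chemical exposure in 0.5% DMSO, duplicate eight-point half-log series topping at 100 uM. Gain or loss of signal fitted versus DMSO vehicle.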

Read-out in experiment [18]: Forkhead box O3 (FOXO3), FOXO3 (gene 2309)
Put plainly: LTEA_HepaRG_FOXO3: Life Technologies and Expression Analysis (LTEA) Assay for Forkhead box O3 (FOXO3) using HepaRG (AID 2283459). Conditions: mRNA level, 48 h; actives raise or lower the signal. Put shortly:
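FOXO3 transcript measured by qRT-PCR (normalized to ACTB, GAPDH, POLR2A) after 48 h exposure of HepaRG cells in serum-free induction medium. Duplicates, eight half-log concentrations up to 100 uM, 0.5% DMSO; gain or loss fitted against DMSO.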

Read-out in experiment [19]: Peroxisomal acyl-coenzyme A oxidase 1 (ACOX1) gene, ACOX1 (gene 51)
The experiment is described as follows: LTEA_HepaRG_ACOX1: Life Technologies and Expression Analysis (LTEA) Assay for Peroxisomal acyl-coenzyme A oxidase 1 (ACOX1) gene using HepaRG (AID 2283467). Conditions: mRNA level, 48 h; actives raise or lower the signal. Put shortly: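 ACOX1 transcript levels were quantified by TaqMan qRT-PCR against three housekeeping genes after 48 h chemical exposure of differentiated human HepaRG cells. Exposure used eight half-log steps topping at 100 uM, 0.5% DMSO vehicle, in duplicate. Bidirectional curve fits were made relative to DMSO.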

Calls of active or inactive are those of the source. Rule for the calls: active = hit-call score of the fitted dose curve at least 0.9, where 1 is the maximum; inactive = score below 0.9.

Usually AC50 stands for the midpoint of the concentration-response curve, whichever way the signal moves.

Chain of Broad substrate specificity ATP-binding cassette transporter ABCG2 (Homo sapiens) (Q9UNQ0 whole entry, looked up): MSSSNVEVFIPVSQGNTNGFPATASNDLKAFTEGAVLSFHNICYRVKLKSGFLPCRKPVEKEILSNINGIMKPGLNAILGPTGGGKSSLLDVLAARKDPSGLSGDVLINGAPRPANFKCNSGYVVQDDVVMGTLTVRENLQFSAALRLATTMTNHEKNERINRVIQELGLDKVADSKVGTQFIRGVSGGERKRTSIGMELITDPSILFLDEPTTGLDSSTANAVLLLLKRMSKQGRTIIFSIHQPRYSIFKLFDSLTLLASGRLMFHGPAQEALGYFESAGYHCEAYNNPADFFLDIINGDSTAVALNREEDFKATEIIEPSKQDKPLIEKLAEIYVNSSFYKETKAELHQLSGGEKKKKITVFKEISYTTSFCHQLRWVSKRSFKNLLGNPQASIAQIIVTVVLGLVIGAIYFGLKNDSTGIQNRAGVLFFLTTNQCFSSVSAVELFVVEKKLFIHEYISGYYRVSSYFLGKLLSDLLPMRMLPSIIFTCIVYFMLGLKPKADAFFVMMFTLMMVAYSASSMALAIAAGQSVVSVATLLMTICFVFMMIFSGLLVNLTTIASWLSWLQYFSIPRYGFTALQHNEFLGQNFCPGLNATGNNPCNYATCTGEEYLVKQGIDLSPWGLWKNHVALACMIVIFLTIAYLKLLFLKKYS

In the case of `O=C(O)Cn1c(=O)n(Cc2ccc(Br)cc2F)c(=O)c2ccc(Cl)cc21`, the molecule was classed as inactive in experiment [1], in experiment [2], in experiment [3], in experiment [4], in [6] and in experiment [7]. The outcome in experiment [8], in [9], in experiment [11], in experiment [12], in [13] and in [14] was inactive. For the same molecule, the call in [15], in experiment [16] and in [17] was inactive. For the same molecule, the concentration at half-maximal activity (AC50) in [5] is 87.8 µM (active); in [10], 9.92 µM (active).

Regarding `O=C(Nc1ccc(Cl)cc1)Nc1ccc(Cl)c(Cl)c1`, the call in [1], in [2], in [6], in [8], in [13] and in experiment [17] was inactive. Further, the AC50 in experiment [3] was 16.6 µM (active); in experiment [4], 22.9 µM (active); in [5] it was 27.7 µM (active); in [7], 18.6 µM (active); in experiment [9] it was 21.7 µM (active); in experiment [18] it was 11.8 µM (active). Besides, the half-maximal activity concentration (AC50) is 18.9 µM (active) in experiment [10]; 15 µM (active) in experiment [12]; 12.4 µM (active) in experiment [14]; 17.5 µM (active) in [15]; 18.5 µM (active) in experiment [19]; 19.6 µM (active) in experiment [16].

As to `O=C(O)c1ccccc1-n1cc(C(=O)O)c(=O)c2cc(Nc3c(F)cc(F)cc3Cl)c(Cl)cc21`, the molecule was classed as inactive in [1], in [2], in [3], in experiment [4], in [6] and in experiment [7]. Also, the call in experiment [18], in [11], in experiment [12], in experiment [14], in experiment [15] and in [17] was inactive. The AC50 was 20.5 µM (active) in [5]; 0.00848 µM (active) in experiment [9]; 15.5 µM (active) in experiment [10]; 10.6 µM (active) in experiment [13]; 0.0892 µM (active) in experiment [16].
